Screening data as filed in PubChem BioAssay.
Rows were chosen to be rich in hits. Some 2.4% of all compounds tested hit in one or more screens of this group.
NOD2 RIPK2 PPI – NOD2-RIPK2 protein interaction inhibition | O43353 | CHO BLA complementation NOD2-RIPK2, CCF4 ratio | inhibition, % at 4.98 µM | hit rate 0.38% among 360,000 | AID 624267; in the data active = inhibition above about 21%;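 also: 0% = vehicle only and 100% = reference blocker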
TLR4 MyD88 comp – inhibitors of human TLR4-MyD88 binding. O00206+Q99836. HeLa CL3-4 TLR4/MyD88 BLA complementation, FRET ratio. inhibition, % at 8.4 µM. hit rate 0.18% among 200,000; in the data active = inhibition above about 25%;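 also: 0% = vehicle and 100% = reference inhibitor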
Target sequence (O00206 whole entry, looked up): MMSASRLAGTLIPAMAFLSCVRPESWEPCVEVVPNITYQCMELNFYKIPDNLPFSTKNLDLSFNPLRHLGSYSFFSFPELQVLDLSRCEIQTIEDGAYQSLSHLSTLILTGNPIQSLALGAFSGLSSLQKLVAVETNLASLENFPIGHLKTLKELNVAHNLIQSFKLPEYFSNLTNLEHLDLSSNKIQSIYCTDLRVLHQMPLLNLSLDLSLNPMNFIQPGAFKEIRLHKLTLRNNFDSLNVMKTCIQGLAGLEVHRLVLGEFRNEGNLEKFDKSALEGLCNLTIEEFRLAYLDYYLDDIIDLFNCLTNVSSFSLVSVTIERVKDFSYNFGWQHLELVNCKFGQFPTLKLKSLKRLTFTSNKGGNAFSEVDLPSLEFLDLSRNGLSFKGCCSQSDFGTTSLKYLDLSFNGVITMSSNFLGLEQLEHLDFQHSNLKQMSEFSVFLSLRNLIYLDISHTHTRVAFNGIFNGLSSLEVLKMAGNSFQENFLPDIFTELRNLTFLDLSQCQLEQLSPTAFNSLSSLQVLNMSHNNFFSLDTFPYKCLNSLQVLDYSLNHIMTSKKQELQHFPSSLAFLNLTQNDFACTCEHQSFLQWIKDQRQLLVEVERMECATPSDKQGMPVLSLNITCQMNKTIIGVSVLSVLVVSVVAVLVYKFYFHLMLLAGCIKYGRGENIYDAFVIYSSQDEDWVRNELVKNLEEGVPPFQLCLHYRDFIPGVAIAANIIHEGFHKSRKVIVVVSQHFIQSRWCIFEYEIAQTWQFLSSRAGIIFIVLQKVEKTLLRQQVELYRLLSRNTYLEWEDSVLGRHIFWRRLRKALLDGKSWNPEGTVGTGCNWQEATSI
Target sequence (Q99836 whole entry, looked up): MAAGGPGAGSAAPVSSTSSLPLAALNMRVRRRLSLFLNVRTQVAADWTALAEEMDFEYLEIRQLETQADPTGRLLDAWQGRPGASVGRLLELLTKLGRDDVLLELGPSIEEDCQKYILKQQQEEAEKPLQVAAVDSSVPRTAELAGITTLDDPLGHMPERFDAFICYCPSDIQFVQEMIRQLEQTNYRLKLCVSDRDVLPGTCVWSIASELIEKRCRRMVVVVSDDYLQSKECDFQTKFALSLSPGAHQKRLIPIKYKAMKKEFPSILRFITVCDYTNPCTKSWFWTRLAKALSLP
ABHD5-PLIN5 inh – ABHD5-PLIN5 protein interaction inhibition; Split G. princeps luciferase complementation, luminescence, 4 h; inhibition, % at 4 µM; hit rate 0.78% among 360,000; AID 602281;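 active = inhibition above the mean inhibition across every tested compound plus 3 SD, cut at about 22% in these data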;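 also: 0% = DMSO only wells and the 100% control is not disclosed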
TLR9-MyD88 inh – inhibitors of human TLR9-MyD88 binding | inhibition, % at 4.98 µM | Q9NR96+Q99836 | hit rate 0.21% among 340,000 | CHO BLA complementation TLR9-MyD88, CCF4 FRET ratio | AID 504734;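 active = inhibition above the mean over all tested compounds plus 3 SD, cut at about 21% in these data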;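 also: 0% = DMSO only wells and 100% = clavulanate BLA inhibitor control wells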
m5-HT2A agonist – mouse HTR2A agonism via beta-arrestin recruitment. activation, % at 7.6 µM. CHO-K1 mHTR2A beta-arrestin complementation, luminescence; percent of 30 µM serotonin response. hit rate 0.66% among 360,000. P35363;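 active = activation above a run cutoff, the mean activation of all tested compounds plus 3 SD, cut at about 14% in these data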;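 also: 0% = plate median of compound wells and 100% = 30 µM serotonin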
CRFBP-R2 block – blocks CRF-induced signaling of the CRF-BP/CRF-R2 complex; HEK293 CRF-R2/CRF-BP, CRF-induced calcium fluorescence; inhibition, % at 11.8 µM; hit rate 0.59% among 350,000; AID 588475;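 active = inhibition of the ligand-induced calcium signal above about 50% at the single tested concentration, limit read from the data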
ABHD5-PLIN5 conf – ABHD5-PLIN5 interaction inhibition, confirmed | shares compounds with ABHD5-PLIN5 inh | biochemical ABHD5-PLIN5 interaction, luminescence | inhibition, % at 4 µM | hit rate 67% among 2,200 | AID 651612; in the data active = inhibition above about 23%;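 also: 0% = DMSO vehicle wells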
HNF4 split-luc – active in HNF4 split-luciferase counter-screen for ABHD5-PLIN5 inhibitors | shares compounds with ABHD5-PLIN5 inh | HNF4 dimerization, luminescence, biochemical | inhibition, % at 4 µM | hit rate 77% among 2,200;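 active = mean inhibition across replicate wells exceeding the computed hit threshold, cut at about 13% in these data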;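 also: light from luciferase halves that rejoin when HNF4 fusion proteins dimerize; 0% = DMSO only wells and the 100% control is not given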
* hit, by the source's call; nt = not tested or not shown.

SMILES | NOD2 RIPK2 PPI | TLR4 MyD88 comp | ABHD5-PLIN5 inh | TLR9-MyD88 inh | m5-HT2A agonist | CRFBP-R2 block | ABHD5-PLIN5 conf | HNF4 split-luc
CCOc1cccc(-c2cnc3cccnn23)c1 | -11.8 | nt | 14.1 | nt | 0.4 | nt | nt | nt
O=C(NC(Cc1cn(Cc2ccccc2)cn1)C(=O)O)OCC1c2ccccc2-c2ccccc21 (stereo not given) | -1.2 | nt | 0.7 | nt | 1.1 | nt | nt | nt
COC(=O)C[C@@H]1CC[C@H](NS(=O)(=O)c2cccc(F)c2)[C@@H](CO)O1 | -3.1 | nt | -4.5 | nt | -1.6 | nt | nt | nt
CC(=O)Nc1ccc(OCc2cn(CC(=O)c3ccc(O)cc3)nn2)cc1 | -5.1 | nt | 68.1* | 1.9 | -2.9 | -10.5 | 83.1* | 52.6*
CCc1ccc(OCC(=O)N/N=C(\C)c2ccccc2OC(F)F)cc1 | -1.9 | -9.7 | -3.9 | -16.0 | -0.1 | -17.9 | nt | nt
N#CC1=C(N)NC(=S)C(C(N)=O)C1c1ccccc1F (stereo not given) | -10.9 | nt | 38.1* | 0.8 | -2.2 | 2.2 | -11.2 | 84.0*
CN1/C(=C/C=C/c2n(C)c3cc([N+](=O)[O-])c([N+](=O)[O-])cc3[n+]2C)C(C)(C)c2ccccc21 | -12.4 | nt | 33.9* | -26.5 | -15.9 | 10.8 | 35.0* | 55.6*
O=C(NCc1ccccc1)C(c1ccccc1)n1c(=O)c(-c2ccco2)nc2ccccc21 (stereo not given) | 4.6 | nt | 74.3* | nt | -2.5 | nt | 48.1* | 11.7
Cc1onc(-c2c(F)cccc2Cl)c1C(=O)Oc1ccccc1 | -2.1 | nt | -8.3 | nt | 1.8 | nt | nt | nt
O=Cc1cn(CC(O)Cn2cc(C=O)c3ccccc32)c2ccccc12 | -8.4 | nt | 5.3 | -12.0 | -5.3 | 0.5 | nt | nt
CCOC(=O)[C@]12CCCC=C1N(Cc1cccc3ccccc13)C(=O)[C@H](CC(=O)NCc1ccc(OC)c(OC)c1)C2 | 5.1 | nt | 0.7 | nt | -1.3 | nt | nt | nt
CCc1nc2ccc(C(=O)NCC3CCCCC3)cn2c1N(C)Cc1ccc(OC)cc1 | -3.1 | nt | -1.1 | nt | -10.1 | nt | nt | nt
CNC(=O)/C(C#N)=C/c1ccc(-c2nc3ccccc3s2)o1 | -9.8 | nt | 35.5* | nt | -3.1 | -48.4 | 6.2 | 4.2
Cc1ccc(C2Nc3ccc4ccccc4c3C3=C2C(=O)CC(C)(C)C3)o1 (stereo not given) | -8.8 | -0.5 | 29.6* | -13.8 | -9.2 | -19.1 | 4.1 | 7.3
CN(C)CCCN(C(=O)COc1ccccc1)c1nc2c(F)cccc2s1 | 5.1 | -13.0 | 7.5 | 5.1 | -7.7 | -11.8 | nt | nt
COCCNC(=O)/C(C#N)=C/C=C/c1ccccc1 | 4.4 | -0.5 | 26.8* | -7.2 | 0.5 | 9.6 | 16.8 | 18.0*
C#CCN(C[C@@H]1[C@@H](OC(=O)NC2CCCC2)[C@@H](OC(=O)NC2CCCC2)Cn2c(=O)ccc(=O)n21)S(=O)(=O)c1ccc(C)cc1 | 10.4 | nt | 37.8* | 7.1 | 4.0 | -4.9 | 64.3* | 24.4*
Cc1cccc(C)c1NC(=O)C1c2ccccc2OCC(=O)N1Cc1ccccc1 (stereo not given) | -0.8 | nt | -12.9 | nt | -2.5 | nt | nt | nt
O=C(NCc1ccccc1)C(c1cc2ccccc2o1)n1c(=O)c(-c2ccco2)nc2ccccc21 (stereo not given) | -7.6 | nt | 90.6* | nt | 3.9 | nt | 62.4* | 15.3*
Cc1[nH]c(=O)nc(SCc2cccc(Cl)c2)c1C#N | -4.8 | nt | -1.0 | -4.4 | -4.0 | 14.6 | nt | nt
N#CC1=C(N)NC(=S)C(C(N)=O)C1c1ccc(Cl)cc1Cl (stereo not given) | 8.6 | 9.8 | 57.1* | 9.1 | -1.1 | -2.8 | 13.0 | 100.6*
CCOC(=O)C1(C(=O)OCC)COC(=O)C1CN1Cc2cc3ccccc3nc2C1 (stereo not given) | -9.1 | nt | 46.3* | -0.9 | 0.8 | -21.4 | 29.2* | 88.6*
CC(C)C[C@H]1CN([C@@H](Cc2ccccc2)CN2CCC[C@@H]2CN2C(=O)C(=O)NC[C@@H]2Cc2ccccc2)C(=O)C(=O)N1CC1CCCCC1 | 5.8 | nt | 12.1 | nt | 0.4 | nt | nt | nt
COc1ccc(-c2c(-c3cc(OC)cc(OC)c3)n(C)c3ccc(Br)cc23)cc1 | -0.8 | nt | -8.3 | 5.8 | -0.5 | 1.4 | nt | nt
COc1cccc(-c2c(-c3cc(OC)cc(OC)c3)n(C)c3ccc(-c4ccc5[nH]ccc5c4)cc23)c1 | -5.3 | nt | -3.4 | -0.7 | 8.0 | 14.3 | nt | nt
SMILES | NOD2 RIPK2 PPI | TLR4 MyD88 comp | ABHD5-PLIN5 inh | TLR9-MyD88 inh | m5-HT2A agonist | CRFBP-R2 block | ABHD5-PLIN5 conf | HNF4 split-luc
Cc1cc(C)c2nc(N(CCCN(C)C)C(=O)c3ccc4c(c3)OCCO4)sc2c1 | 5.7 | nt | 26.8* | 2.3 | -2.6 | -23.2 | 19.1 | 3.5
Clc1ccc(Cl)c(OCCCCNCc2ccccc2)c1 | 9.8 | -9.8 | 27.2* | 2.6 | 0.2 | -72.9 | 5.0 | 1.1
O=C(NCc1ccccc1)C(c1ccc(C(F)(F)F)cc1)n1c(=O)c(-c2ccco2)nc2ccccc21 (stereo not given) | -24.4 | nt | 74.3* | nt | 2.6 | nt | 94.5* | 43.9*
CCOC(=O)C1=CCN(S(=O)(=O)c2ccc(C)cc2)C1c1cccc(C)c1 (stereo not given) | 2.0 | nt | -5.5 | nt | -3.7 | nt | nt | nt
COc1ccc(-c2cc(C(F)(F)F)nc(S(=O)(=O)CCCC(=O)Nc3cccnc3Cl)n2)cc1OC | 11.2 | 17.7 | 24.4* | 10.1 | -1.0 | -28.2 | 32.9* | 49.8*
COc1ccccc1CNc1nc(NCc2ccc3occc3c2)c2sccc2n1 | 2.4 | nt | 23.9* | nt | -13.1 | nt | 7.7 | 15.7*
COc1ccc(-c2c(C)nn3c(N4CCOCC4)cc(C)nc23)cc1OC | -0.2 | nt | 7.5 | -41.7 | 3.6 | 12.7 | nt | nt
NC(=O)Cn1c(=O)n(Cc2ccco2)c(=O)c2c3c(sc21)CCCCC3 | -4.6 | 10.9 | 61.6* | -4.0 | -5.8 | -14.6 | 26.1* | 40.5*
COc1ccc2nc(C(c3ccc(C)cc3)n3c(-c4ccccc4Br)nc4ccccc43)[nH]c2c1 (stereo not given) | 6.8 | nt | -3.5 | nt | -5.3 | nt | nt | nt
COC(=O)[C@H](NC(=O)c1cc(-c2ccccc2)sc1N)C(C)C | -14.5 | nt | -6.1 | nt | 0.4 | nt | nt | nt
COc1ccc(C(=O)C=Cc2ccc3c(c2)OCO3)cc1OC | -2.0 | nt | 1.0 | -8.5 | -3.4 | -9.7 | nt | nt
CC(C)(C)c1ccc(C(=O)N2CCC2(C)C(=O)Nc2cccc3ncccc23)cc1 (stereo not given) | -12.7 | nt | -0.3 | nt | 1.1 | nt | nt | nt
Cn1nc(C(C)(C)C)cc1C(=O)N1CCCCC1c1cc(C(=O)NCc2ccc(F)cc2)no1 (stereo not given) | -6.9 | nt | -1.3 | nt | 7.8 | nt | nt | nt
Cc1cc(C)c2c(CN3CCN(c4ccccc4F)CC3)cc(=O)oc2c1 | -1.6 | nt | -5.0 | nt | 5.1 | nt | nt | nt
COc1ccccc1CNc1nc(NCc2ccccc2OC)c2sccc2n1 | 3.6 | nt | 2.9 | nt | -8.0 | nt | nt | nt
CCCCn1c(=O)cc(N2CCOCC2)[nH]c1=O | 8.9 | 2.0 | 25.3* | -6.7 | 2.0 | 5.5 | 2.5 | 1.9
